Assay outcomes as filed in PubChem.
The list is not random: actives were taken first. Their share in the collection is about 2.2%.
PolyA inh – blocks polyadenylation in yeast reporter cells; S. cerevisiae SKY197-pL101 polyadenylation reporter, beta-gal luminescence; efflux-impaired pdr1/pdr3 knockout yeast; score 100 = 6 SD above DMSO; activity score, % at 12 µM; hit rate 0.02% among 300,000; AID 1875;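 active means lowest replicate activity score at least 50, where 100 means six control SD above control mean; inconclusive means lowest score under 50 but half or more replicates reach 50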;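 further: yeast exposed to compound for 9 h at 30 °C; higher score means more reporter readthrough which indicates perturbed polyadenylation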
ZTA counter – counter-screen for EBNA-1 inhibitors: inhibitors of Epstein-Barr virus ZTA. P03206. inhibition, % at 11 µM. AID 2234. ZTA-DNA binding, fluorescence polarization. hit rate 0.15% among 320,000; in the data active means inhibition above about 33%
Target sequence (P03206 whole entry, looked up): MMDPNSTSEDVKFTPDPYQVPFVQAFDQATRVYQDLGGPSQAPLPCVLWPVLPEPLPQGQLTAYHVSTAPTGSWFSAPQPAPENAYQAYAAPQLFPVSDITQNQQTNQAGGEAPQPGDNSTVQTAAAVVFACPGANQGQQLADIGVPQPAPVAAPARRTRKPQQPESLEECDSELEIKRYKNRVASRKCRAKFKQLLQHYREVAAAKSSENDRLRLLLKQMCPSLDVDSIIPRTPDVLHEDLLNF
NALP3 yeast inh – inhibitors of NALP3 inflammasome in yeast | AID 2825 | hit rate 0.39% among 330,000 | inhibition, % at 10 µM | Yeast reconstituted NLRP3/ASC/caspase-1, beta-gal luminescence, 24 h;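 active means inhibition of 50% or more; inactive means inhibition below 50%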;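 further: plate controls were induced DMSO wells for no effect and uninduced yeast grown without galactose for full effect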
dFosB activator – enhances mouse delta FosB homodimer DNA binding. AID 493131. P13346. activation, % at 25 µM. hit rate 0.99% among 340,000. purified delta FosB, TAMRA-CDK5 oligo fluorescence polarization; percent of positive-control signal above neutral wells;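 active means mean activation above about 17%, with every replicate also reaching it, limit read from the data, passing the limit was not always enough; inconclusive means only one of the two conditions met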
NALP1 inh – inhibitors of NALP1 inflammasome in yeast; S. cerevisiae NALP1/ASC/caspase-1 growth, X-gal OD620, 72 h; inhibition, % at 10 µM; hit rate 0.61% among 280,000; AID 2071; in the data active means inhibition mostly above about 24%, no sharp cut-off; inactive means mostly below about 32%
EBNA-1 inhibitor – blocks EBNA-1 binding to DNA | EBNA-1 DNA binding, fluorescence polarization | inhibition, % at 14.8 µM | hit rate 0.34% among 300,000 | AID 1950; in the data active means inhibition above about 28%
The depositor's hits bear a star; ? = inconclusive; . = not tested or not shown.

SMILES | PolyA inh | ZTA counter | NALP3 yeast inh | dFosB activator | NALP1 inh | EBNA-1 inhibitor
Cc1ccc(NC(=O)COc2ccccc2C=O)cc1Cl | 12.0 | 5.2 | 49.1 | -1.0 | -2.3 | -17.4
O=C(O)C1CCC(N2C(=O)c3c(Cl)c(Cl)c(Cl)c(Cl)c3C2=O)CC1 (centres undefined) | -9.7 | -6.8 | . | . | 7.9 | -3.9
CCC(/C=C1\Sc2ccc(OC)cc2N1CCO)=C\c1sc2ccc(OC)cc2[n+]1CCO | . | 84.1* | 5.3 | ? | 27.4 | 44.5*
O=C(NCc1ccc2c(c1)OCO2)c1cccc(C(=O)NCc2ccc3c(c2)OCO3)c1 | -11.0 | -0.2 | 4.3 | 4.2 | 21.0 | -10.5
COc1ccc(CCn2c(C)cc3c(c2=O)C(c2ccc4c(c2)OCO4)C(C#N)=C(N)O3)cc1OC (centres undefined) | 2.5 | 13.9 | 1.3 | 51.3* | 0.1 | 6.8
COc1ccc(/C=N/NC(=O)CC(=O)NCc2cccnc2)cc1 | 6.1 | -4.0 | -0.6 | -9.3 | 23.4* | 2.3
COC(=O)c1ccccc1-c1c2ccc(=N)cc-2oc2cc(N)ccc12 | . | 15.6 | 17.7 | 88.0* | . | .
CCOC(=O)C1CCN(CC(=O)Nc2cc(S(=O)(=O)N3CCCCC3)ccc2Cl)CC1 | . | . | 5.0 | -12.3 | . | .
COC(=O)c1ccccc1NC(=O)COC(=O)Cc1ccc(S(=O)(=O)N2CCOCC2)s1 | . | . | . | -16.2 | . | .
O=C(N/N=C/c1ccc(F)cc1)c1c(O)c2ccccc2[nH]c1=O | 59.5* | -3.5 | 30.2 | 3.4 | 36.8 | 6.8
O=C(CSCC(=O)Nc1nc(-c2ccc3c(c2)OCO3)cs1)Nc1nccs1 | -18.0 | 3.2 | -5.1 | -6.4 | -3.2 | -6.0
CC(=O)/C(=N\Nc1cccc(Cl)c1)Sc1cccc2cccnc12 | 0.1 | 0.0 | 7.9 | -3.3 | 9.6 | 1.4
CN(C)CCN(C(=O)CCc1ccccc1)c1nc2c(F)cc(F)cc2s1 | 21.1 | 9.8 | 16.4 | 2.7 | -3.8 | 3.3
O=C(O)C1=C[C@H](c2ccc(C(F)(F)F)cc2)C[C@H](OCc2ccc(CO)cc2)O1 | -20.8 | 2.9 | 13.3 | -4.1 | 22.0* | -1.0
COc1cc2c3nnc(-c4ccc(F)cc4)c-3cn(Cc3ccccc3)c2cc1OC | 2.8 | 3.8 | 18.0 | 18.9* | 33.9 | -1.7
CC(C)NCCCCOc1ccc(Br)cc1Cl | 20.6 | 4.4 | 19.6 | 3.3 | 27.7* | 1.3
Cc1ccc2c(nc3s/c(=C\c4ccc(-c5ccccc5C(=O)O)o4)c(=O)n32)c1C | -9.7 | 8.2 | 16.3 | -26.9 | 12.5 | 0.3
COc1ccc(NC(=O)COC(=O)CN2C(=O)c3ccccc3C2=O)cc1 | . | . | 10.8 | -0.7 | . | .
Cc1nc(NC(=O)c2ccc(Cl)cc2)nc2cc3c(cc12)OCO3 | -2.7 | -3.9 | -5.0 | 9.4 | 39.3 | -1.1
COc1ccc(/C=C2\Sc3ccc(C(=O)NCCN4CCCCCC4)cc3N(C)C2=O)cc1 | -0.6 | 22.1 | 15.6 | 26.5* | 13.8 | 1.6
Cc1ccnc(NS(=O)(=O)c2ccc(NC(=O)c3cc(-c4ccccc4)nc4ccccc34)cc2)n1 | 5.6 | 7.2 | 0.4 | 8.4 | 20.2 | 6.7
CC(NC(=O)COC(=O)COc1cccc2c1OC(C)(C)C2)c1ccccc1 (centres undefined) | 7.9 | 0.6 | 8.5 | -4.3 | 9.6 | 11.3
CC(C)C(=O)Nc1cccc(COc2ccc(CN(CCc3ccccc3)C(=O)OC(C)(C)C)cc2)c1 | . | . | . | -7.7 | . | .
COc1ccccc1OCC(=O)NCCSCc1cccc(Cl)c1 | -34.7 | -4.2 | 31.7 | -1.9 | 48.3* | -9.2
O=C(NC(=O)c1ccccc1)Nc1ccc(-c2cnco2)cc1 | -6.2 | 30.0 | 24.8 | . | 7.0 | 9.5
SMILES | PolyA inh | ZTA counter | NALP3 yeast inh | dFosB activator | NALP1 inh | EBNA-1 inhibitor
CCN(CC)Cc1cc(Nc2c3ccccc3nc3c4ccccc4n(C)c23)cc(CN(CC)CC)c1O | . | . | . | 65.6* | . | .
O=C(CCCCCn1c(=S)[nH]c2ccc(N3CCOCC3)cc2c1=O)NC1CCN(Cc2ccccc2)CC1 | 2.7 | 0.0 | 8.4 | 1.1 | -14.3 | 12.3
O=C(NC1CCN(Cc2ccccc2)CC1)c1ccc(Cn2c(=S)[nH]c3ccc(N4CCOCC4)cc3c2=O)cc1 | -2.8 | 0.0 | 4.8 | 34.2* | -6.8 | -10.4
CCCCn1c(N)c(N(CCOC)C(=O)COC(=O)c2cc(CCC)c(C)s2)c(=O)[nH]c1=O | 14.8 | -11.7 | 19.6 | -12.3 | . | -10.4
Cc1sc2ncnc(NCC3(N4CCOCC4)CCCCC3)c2c1C | 13.5 | -11.7 | 19.2 | -8.9 | 43.5* | -4.0
CCCCCC(=O)Nc1nnn(CCC)n1 | -7.4 | -6.8 | -6.9 | 2.9 | 42.6* | -2.7
